Calls of active or inactive are those of the source.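 The calls were made as follows: active = GFP response below 50% of the DMSO control; inconclusive = fewer than 70 events counted for a yeast strain; inactive = the rest.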
Assay: hit retest on RPL19A-GFP reporter strain – cell-based, S. cerevisiae, flow cytometry, cherry picks, mother/daughter gates, confirmation (AID 2270)
Conditions: 3 h, at 10 µM, stronger effect = lower value, 100 = same GFP as DMSO wells
With `COc1ccc(COC(=O)c2n[nH]c3ccccc23)cc1F` the GFP response vs DMSO was 98.4% (inactive).
For `CCCc1cc(N2CCN(c3ccccn3)CC2)n2nc(C)c(-c3ccccc3)c2n1`, the GFP response vs DMSO was 104% (inactive).
With `O=C1c2ccccc2C2=Nc3ccccc3SC(c3cccc(F)c3)C12` (stereo not given) the GFP response vs DMSO was 102% (inactive).
In the case of `CCOC(=O)COc1c(Cl)cc(/C=C2\N=C(C)OC2=O)cc1OC`, the GFP response vs DMSO is reported as 105% (inactive).
In the case of `Cc1nn2c(N3CCN(C(=O)c4ccco4)CC3)cc(C(C)(C)C)nc2c1-c1ccccc1`, the GFP response vs DMSO is reported as 98.2% (inactive).
For `Cc1ccc(S(=O)(=O)N(CC(=O)NCc2ccncc2)Cc2ccccc2F)cc1`, the GFP response vs DMSO was 97.6% (inactive).
For `Cc1ccc(N2C(=O)C3C4C=CC(CNC(=S)Nc5ccc(F)cc5)(O4)C3C2=O)cc1` (stereo not given), the GFP response vs DMSO was 98.4% (inactive).
With `COc1ccc(CC(=O)Oc2ccccc2C)cc1` the GFP response vs DMSO was 98% (inactive).
For `Cc1cc(C=C2C(=O)c3ccccc3C2=O)c(C)n1-c1cccc(C(=O)O)c1`, the GFP response vs DMSO was 100% (inactive).
For `CC(C)c1ccc2c(c1)C1(NN=C(c3ccccc3)S1)C(=O)N2` (stereo not given), the GFP response vs DMSO was 105% (inactive).
For `O=C(N/N=C\c1ccc(F)cc1)c1cc(OCC(F)(F)F)ccc1OCC(F)(F)F`, the GFP response vs DMSO was 99.1% (inactive).
With `Cc1cc(NCCCN2CCOCC2)n2ncc(-c3ccccc3)c2n1` the GFP response vs DMSO was 99.3% (inactive).
With `COc1cc(NC(C)=O)ccc1NC(=O)c1cc2ccccc2o1` the GFP response vs DMSO was 99% (inactive).
For `COc1ccc(CCN2C(=O)c3cccc4cccc(c34)C2=O)cc1OC`, the GFP response vs DMSO was 104% (inactive).
For `CN(O)/C=c1/ccc2c(n1)C(=O)C=CC=2`, the GFP response vs DMSO was 105% (inactive).
In the case of `C/C(=N\NC(=O)c1ccc(Cl)c(Cl)c1)c1cccc(NC(=O)C(C)C)c1`, the GFP response vs DMSO is reported as 99.9% (inactive).
For `Cc1ccc(-c2ccc(/C=N/NC(N)=S)o2)cc1`, the GFP response vs DMSO was 98.6% (inactive).
In the case of `CC(C)(C)c1ccc(C(=O)N/N=C/c2cccc(Cl)c2)cc1`, the GFP response vs DMSO is reported as 96% (inactive).
In the case of `Cc1ccc(S(=O)(=O)Nc2cc(Cl)c(O)c3ncccc23)cc1`, the GFP response vs DMSO is reported as 95.2% (inactive).
In the case of `CC1CCc2c(C(=O)NCc3cccnc3)csc2C1` (stereo not given), the GFP response vs DMSO is reported as 94.2% (inactive).
In the case of `CCNc1nc(-c2ccc(Cl)cc2)cs1`, the GFP response vs DMSO is reported as 101% (inactive).
With `O=C(CSc1nc2ccsc2c(=O)n1CC1CCC(C(=O)O)CC1)c1ccc(F)cc1` (stereo not given) the GFP response vs DMSO was 102% (inactive).
In the case of `CC(=O)Oc1ccc(N2C(=O)C3C4C=CC(CO)(O4)C3C2=O)cc1` (stereo not given), the GFP response vs DMSO is reported as 103% (inactive).
For `Oc1c(C(Nc2cccc(C(F)(F)F)c2)c2ccncc2)ccc2cccnc12` (stereo not given), the GFP response vs DMSO was 105% (inactive).
For `COc1cc(C2CC(c3cccnc3)=NN2c2ccc(F)cc2)cc(OC)c1OC` (stereo not given), the GFP response vs DMSO was 98.2% (inactive).
With `COc1ccc(C(=O)C2CCCN(C(=O)c3cccs3)C2)cc1F` (stereo not given) the GFP response vs DMSO was 102% (inactive).
With `COC(=O)c1ccc(Cn2cc(/C=C\[N+](=O)[O-])c3ccccc32)o1` the GFP response vs DMSO was 103% (inactive).
For `CC(C)(C)NC(=O)CN(C(=O)CCC(=O)Nc1nccs1)c1ccc(F)cc1`, the GFP response vs DMSO was 101% (inactive).
In the case of `COc1ccccc1CNC(=O)CS(=O)Cc1nc(-c2ccc(OC)c(OC)c2)oc1C` (stereo not given), the GFP response vs DMSO is reported as 97.2% (inactive).
In the case of `O=C(COC(=O)C1CCN(c2ccc(C(F)(F)F)cn2)CC1)Nc1cccc(F)c1`, the GFP response vs DMSO is reported as 95% (inactive).
For `COc1ccc(CCNc2nc(-c3sc(C)nc3C)cs2)cc1OC`, the GFP response vs DMSO was 96.6% (inactive).
For `O=C(Nc1c2c(nn1-c1ccccc1)CS(=O)C2)c1ccco1` (stereo not given), the GFP response vs DMSO was 96.5% (inactive).
With `Cc1ccsc1/C=N/Nc1ncc(Cl)cc1Cl` the GFP response vs DMSO was 97% (inactive).
With `O=C(Nc1ccc(S(=O)(=O)N2CCOCC2)cc1)c1ccc([N+](=O)[O-])cc1Cl` the GFP response vs DMSO was 99.6% (inactive).
In the case of `Cc1ccc(-c2nc(NC(=O)c3nn(C)cc3[N+](=O)[O-])sc2C)cc1C`, the GFP response vs DMSO is reported as 101% (inactive).
With `CC(C)c1nnc(SCC(=O)N2CCc3ccccc32)n1C` the GFP response vs DMSO was 102% (inactive).
For `O=S(=O)(c1ccc(-c2ccccc2)cc1)N1CCOCC1`, the GFP response vs DMSO was 96.7% (inactive).
In the case of `Cc1cc(O)c(C(=O)/C=C/c2cccc([N+](=O)[O-])c2)c(=O)o1`, the GFP response vs DMSO is reported as 98.7% (inactive).
In the case of `COc1ccccc1N=Nc1ccc(O)c2ncccc12`, the GFP response vs DMSO is reported as 104% (inactive).
In the case of `N=c1ccn(CC(=O)c2ccc(-c3ccccc3)cc2)cc1`, the GFP response vs DMSO is reported as 99.7% (inactive).

Same assay, conditions: 3 h, measured here: daughter cell gate, at 10 µM, stronger effect = lower value, 100 = same GFP as DMSO wells
`COc1ccc(COC(=O)c2n[nH]c3ccccc23)cc1F` gave a GFP response vs DMSO of 96.7%.
For `CCCc1cc(N2CCN(c3ccccn3)CC2)n2nc(C)c(-c3ccccc3)c2n1`, the GFP response vs DMSO was 101%.
`O=C1c2ccccc2C2=Nc3ccccc3SC(c3cccc(F)c3)C12` (stereo not given) showed a GFP response vs DMSO of 98.4%.
`CCOC(=O)COc1c(Cl)cc(/C=C2\N=C(C)OC2=O)cc1OC` gave a GFP response vs DMSO of 105%.
`Cc1nn2c(N3CCN(C(=O)c4ccco4)CC3)cc(C(C)(C)C)nc2c1-c1ccccc1` gave a GFP response vs DMSO of 97.6%.
`Cc1ccc(S(=O)(=O)N(CC(=O)NCc2ccncc2)Cc2ccccc2F)cc1` gave a GFP response vs DMSO of 97.1%.
Compound `Cc1ccc(N2C(=O)C3C4C=CC(CNC(=S)Nc5ccc(F)cc5)(O4)C3C2=O)cc1` (stereo not given) has a GFP response vs DMSO of 99.9%.
`COc1ccc(CC(=O)Oc2ccccc2C)cc1` gave a GFP response vs DMSO of 99.6%.
`Cc1cc(C=C2C(=O)c3ccccc3C2=O)c(C)n1-c1cccc(C(=O)O)c1` showed a GFP response vs DMSO of 101%.
In the case of `CC(C)c1ccc2c(c1)C1(NN=C(c3ccccc3)S1)C(=O)N2` (stereo not given), the GFP response vs DMSO is reported as 107%.
With `O=C(N/N=C\c1ccc(F)cc1)c1cc(OCC(F)(F)F)ccc1OCC(F)(F)F` the GFP response vs DMSO was 99.3%.
Work on `Cc1cc(NCCCN2CCOCC2)n2ncc(-c3ccccc3)c2n1` yielded a GFP response vs DMSO of 98.1%.
For `COc1cc(NC(C)=O)ccc1NC(=O)c1cc2ccccc2o1`, the GFP response vs DMSO was 97.8%.
Compound `COc1ccc(CCN2C(=O)c3cccc4cccc(c34)C2=O)cc1OC` has a GFP response vs DMSO of 100%.
Compound `CN(O)/C=c1/ccc2c(n1)C(=O)C=CC=2` has a GFP response vs DMSO of 108%.
With `C/C(=N\NC(=O)c1ccc(Cl)c(Cl)c1)c1cccc(NC(=O)C(C)C)c1` the GFP response vs DMSO was 99.8%.
`Cc1ccc(-c2ccc(/C=N/NC(N)=S)o2)cc1` gave a GFP response vs DMSO of 95%.
Compound `CC(C)(C)c1ccc(C(=O)N/N=C/c2cccc(Cl)c2)cc1` has a GFP response vs DMSO of 96.4%.
With `Cc1ccc(S(=O)(=O)Nc2cc(Cl)c(O)c3ncccc23)cc1` the GFP response vs DMSO was 94.2%.
For `CC1CCc2c(C(=O)NCc3cccnc3)csc2C1` (stereo not given), the GFP response vs DMSO was 94.2%.
For `CCNc1nc(-c2ccc(Cl)cc2)cs1`, the GFP response vs DMSO was 100%.
`O=C(CSc1nc2ccsc2c(=O)n1CC1CCC(C(=O)O)CC1)c1ccc(F)cc1` (stereo not given) gave a GFP response vs DMSO of 100%.
Work on `CC(=O)Oc1ccc(N2C(=O)C3C4C=CC(CO)(O4)C3C2=O)cc1` (stereo not given) yielded a GFP response vs DMSO of 104%.
`Oc1c(C(Nc2cccc(C(F)(F)F)c2)c2ccncc2)ccc2cccnc12` (stereo not given) showed a GFP response vs DMSO of 104%.
`COc1cc(C2CC(c3cccnc3)=NN2c2ccc(F)cc2)cc(OC)c1OC` (stereo not given) gave a GFP response vs DMSO of 98.4%.
Work on `COc1ccc(C(=O)C2CCCN(C(=O)c3cccs3)C2)cc1F` (stereo not given) yielded a GFP response vs DMSO of 101%.
Work on `COC(=O)c1ccc(Cn2cc(/C=C\[N+](=O)[O-])c3ccccc32)o1` yielded a GFP response vs DMSO of 104%.
`CC(C)(C)NC(=O)CN(C(=O)CCC(=O)Nc1nccs1)c1ccc(F)cc1` gave a GFP response vs DMSO of 100%.
Work on `COc1ccccc1CNC(=O)CS(=O)Cc1nc(-c2ccc(OC)c(OC)c2)oc1C` (stereo not given) yielded a GFP response vs DMSO of 97.4%.
In the case of `O=C(COC(=O)C1CCN(c2ccc(C(F)(F)F)cn2)CC1)Nc1cccc(F)c1`, the GFP response vs DMSO is reported as 94.6%.
In the case of `COc1ccc(CCNc2nc(-c3sc(C)nc3C)cs2)cc1OC`, the GFP response vs DMSO is reported as 97.6%.
Work on `O=C(Nc1c2c(nn1-c1ccccc1)CS(=O)C2)c1ccco1` (stereo not given) yielded a GFP response vs DMSO of 97.3%.
For `Cc1ccsc1/C=N/Nc1ncc(Cl)cc1Cl`, the GFP response vs DMSO was 94.2%.
Work on `O=C(Nc1ccc(S(=O)(=O)N2CCOCC2)cc1)c1ccc([N+](=O)[O-])cc1Cl` yielded a GFP response vs DMSO of 101%.
For `Cc1ccc(-c2nc(NC(=O)c3nn(C)cc3[N+](=O)[O-])sc2C)cc1C`, the GFP response vs DMSO was 101%.
In the case of `CC(C)c1nnc(SCC(=O)N2CCc3ccccc32)n1C`, the GFP response vs DMSO is reported as 101%.
`O=S(=O)(c1ccc(-c2ccccc2)cc1)N1CCOCC1` gave a GFP response vs DMSO of 96.1%.
For `Cc1cc(O)c(C(=O)/C=C/c2cccc([N+](=O)[O-])c2)c(=O)o1`, the GFP response vs DMSO was 101%.
`COc1ccccc1N=Nc1ccc(O)c2ncccc12` gave a GFP response vs DMSO of 101%.
Compound `N=c1ccn(CC(=O)c2ccc(-c3ccccc3)cc2)cc1` has a GFP response vs DMSO of 99.3%.

Reference: PubChem BioAssay
